Measured values: the supplement of paper PMC7801607

The compounds below were run on Plasmodium berghei ANKA liver stage in HepG2-A16-CD81 (assay: % inhibition of liver stage parasite viability (luciferase); higher = more inhibition). Conditions: 5 µM; 48 h.
Procedure: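 Single-concentration screen of the MMV Pandemic Response Box. P. falciparum NF54 asexual blood stages: pLDH assay, 72 h at 37 °C, 2 and 20 µM, n=2. Stage IV/V gametocytes (NF54): luciferase reporter (NF54-Pfs16-GFP-Luc, 48 h), ATP bioluminescence (24 h) and PrestoBlue (48 h) at 1 and 5 µM, n=1. P. berghei liver stage (luciferase in HepG2-A16-CD81, 48 h post infection) at 5 µM, n=4. All normalised to DMSO and kill controls as % inhibition.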
With `Cc1cccc(CC(=O)N[C@H]2CCOC2=O)c1` the “% inhibition of liver stage parasite viability” value (from here on “% inhibition”) was 4.19%.
In the case of `O=C(Nc1[nH]c(=O)ncc1F)c1ccccc1`, the “% inhibition” value is reported as 24.1%.
`N#Cc1cc([N+](=O)[O-])ccc1Oc1ccccc1Cl` was tested, and the “% inhibition” value was 12.4%.
In the case of `Nc1nc(O)c(Br)c(-c2ccccc2)n1`, the “% inhibition” value is reported as 5.43%.
For `O=C(O)c1cc(-c2ccc(Br)cc2)nc2ccc(Cl)cc12`, the “% inhibition” value was -34.6%.
`COc1ccc(C(C)(C)C)cc1NC(=O)C(=O)c1ccc(OCCN2CCOCC2)c2ccccc12` was tested, and the “% inhibition” value was 15.1%.
`O=C(O)c1ccc(-n2nc(-c3ccccc3O)nc2-c2ccccc2O)cc1` was tested, and the “% inhibition” value was 18.6%.
In the case of `c1cc(CN2CCCNCCNCCCNCC2)ccc1CN1CCCNCCNCCCNCC1`, the “% inhibition” value is reported as 1.46%.
`CC(C)(C)OC(=O)NCc1ccc(C(=O)N[C@H]2CCOC2=O)cc1` was tested, and the “% inhibition” value was 39.8%.
In the case of `CC(C)(C)c1cccc(-c2nc3cc(C(=N)N)ccc3[nH]2)c1O`, the “% inhibition” value is reported as 26.2%.
In the case of `CCN(CC)CCCC(C)Nc1ccnc2cc(Cl)ccc12` (stereo not given), the “% inhibition” value is reported as 14.3%.
For `Oc1ccc(NCc2ccccc2OCc2ccccc2)cc1`, the “% inhibition” value was 25.2%.
With `Cc1oncc1C(=O)Nc1ccc(C(F)(F)F)cc1` the “% inhibition” value was -59.9%.
`CCc1oc2ccccc2c1C(=O)c1ccc(O)cc1` was tested, and the “% inhibition” value was 39.9%.
In the case of `N#C/C(=C1/SC[C@H](c2ccc(Cl)cc2Cl)S1)n1ccnc1`, the “% inhibition” value is reported as 24%.
With `O=C(Nc1ccc(Cl)c(C(F)(F)F)c1)C(CCCl)C(=O)Nc1ccc(Cl)c(C(F)(F)F)c1` the “% inhibition” value was 11.8%.
`CC(=O)O[C@H]1C[C@@]2(C)[C@@H](C[C@@H](O)[C@H]3[C@@]4(C)CC[C@@H](O)[C@@H](C)[C@@H]4CC[C@@]32C)/C1=C(\CCC=C(C)C)C(=O)O` was tested, and the “% inhibition” value was 36.2%.
`Cc1ccc(C)c(OCCCCCCN2C[C@H](O)[C@@H](O)[C@H](O)[C@H]2CO)c1` was tested, and the “% inhibition” value was 11.6%.
For `O=S(=O)(NCB(O)O)c1cc2c(Cl)ccc(Cl)c2s1`, the “% inhibition” value was -37.4%.
For `CC(=O)N1c2ccccc2NC2=C(C(=O)CC(C)(C)C2)C1c1ccc(OCc2ccccc2)cc1` (stereo not given), the “% inhibition” value was 27.4%.
For `Nc1cc(-c2nc3ccccc3[nH]2)n[nH]c1=O`, the “% inhibition” value was 24%.
In the case of `COc1ccc(C2CNC(=O)C2)cc1OC1CCCC1` (stereo not given), the “% inhibition” value is reported as 29.1%.
For `NNC(=O)c1ccncc1`, the “% inhibition” value was 22.9%.
For `CCc1nc2ccccn2c1C(=O)NCc1ccccc1`, the “% inhibition” value was 25.4%.
`CNC(=O)C1O[C@@H](n2cnc3c(NCc4cccc(I)c4)nc(Cl)nc32)[C@H](O)[C@@H]1O` (stereo not given in full) was tested, and the “% inhibition” value was 19.8%.
For `O=C(NC(=O)N1CCCc2ccccc21)c1cccc(Cl)c1`, the “% inhibition” value was 11.4%.
In the case of `CC(C)Oc1ccc(-n2cnc3cc(/C=C\c4ccc(C(C)(C)O)cc4)ccc32)cc1`, the “% inhibition” value is reported as 20.4%.
In the case of `Oc1cccc(C(Nc2nccs2)c2ccc3cccnc3c2O)c1` (stereo not given), the “% inhibition” value is reported as 20.6%.
With `Cc1ccccc1NC(=O)Nc1cccc([N+](=O)[O-])c1` the “% inhibition” value was 6.73%.
In the case of `O=C(/C(=C/c1ccc(Cl)cc1Cl)n1ccnc1)c1ccc(Cl)cc1`, the “% inhibition” value is reported as 26.7%.
`CCOC(=O)N1CCN(c2ccc(Cl)cc2)CC1` was tested, and the “% inhibition” value was 29.3%.
`Nc1ccc(-c2nc3cc(C(F)(F)F)ccc3n2C23CC4CC(CC(C4)C2)C3)cc1` was tested, and the “% inhibition” value was 20.5%.
`Cc1cc(C2CCCCC2)n(O)c(=O)c1` was tested, and the “% inhibition” value was 14.2%.
For `CCC(C)NCC(O)Cn1c2ccc(Cl)cc2c2cc(Cl)ccc21` (stereo not given), the “% inhibition” value was -2.71%.
For `CC(N)C(=O)NC(CCCCN)C(=O)NC(CCCNC(=N)N)C(=O)NC(Cc1c[nH]cn1)C(=O)NC(Cc1c[nH]cn1)C(=O)NCC(=O)NC(Cc1ccc(O)cc1)C(=O)NC(CCCCN)C(=O)NC(CCCNC(=N)N)C(=O)NC(CCCCN)C(=O)NC(Cc1ccccc1)C(=O)NC(Cc1c[nH]cn1)C(N)=O` (stereo not given), the “% inhibition” value was 26.4%.
With `O=C(CCCC(F)(F)F)N1CCC(c2nc(-c3nccs3)no2)CC1` the “% inhibition” value was -0.37%.
In the case of `O=S(=O)(Nc1ccc(-n2cccc2)cc1)c1ccc(Cl)c(Cl)c1`, the “% inhibition” value is reported as 38%.
For `CCCCCCCc1[nH]c2ccccc2c(=O)c1O`, the “% inhibition” value was 72.5%.
In the case of `OB1OCc2c1ccc(Cl)c2F`, the “% inhibition” value is reported as 7.88%.
With `CCC(C)(C)c1ccc(CC(C)CN2C[C@@H](C)O[C@@H](C)C2)cc1` (stereo not given in full) the “% inhibition” value was 40.5%.
